This is an account of results in PubChem BioAssay.

“And” between values parts separate entries of the source, which are not always exact repeats. Identical values can stand only once. Results filed as inconclusive are left out. The source made the active and inactive calls.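 Rule for the calls, unless noted: active = thallium flux through the channel raised or lowered by more than 3 SD from vehicle-only wells, actives on both sides; inactive = the rest.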

Experiment [1] can be described thus: hESC survival regulators, cell-based (AID 493140; call rule not given here;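 note: cells exposed to compounds for four days before counting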). Particulars: human embryonic stem cell survival screen; stronger effect = higher value.
Experiment [2] in a line: growth inhibition of DIPG glioma cells, dose response, cell-based, JHH-DIPG-1, MIPE4.0, CellTiter-Glo, qHTS (AID 1347062; cut-off not given, nearly all actives have AC50 up to about 27 µM). The settings on record: JHH-DIPG-1 viability, CellTiter-Glo ATP luminescence. For orientation: In ATP-based viability assays light output follows the ATP content of the culture.
Experiment [3] in a line: growth inhibition of DIPG glioma cells, dose response, cell-based, SU-DIPG-XIII, MIPE5.0, CellTiter-Glo, qHTS (AID 1347064; cut-off not given, nearly all actives have AC50 up to about 23 µM). Particulars: SU-DIPG-XIII viability, CellTiter-Glo ATP luminescence.
A short description of experiment [4]: phospholipid biosynthesis inhibitors in animal cells, primary screen, cell-based, LOPAC library, screen 4 (AID 1347384; call rule not given here). The settings on record: phospholipid biosynthesis inhibition screen, at 10 µM.
The nature of experiment [5]: LFS_MB_P medulloblastoma growth inhibition, cell-based, chromothripsis tumors, cisplatin or BGB combos (AID 1671449; in the data active = inhibition above about 80%;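 note: cells exposed for 96 hours; 0% = vehicle DMSO and 100% = killing by high DMSO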). The settings on record: LFS_MB_P medulloblastoma cells.
Experiment [6] can be described thus: HDN33 neuroblastoma growth inhibition, cell-based, chromothripsis tumors, cisplatin or BGB combos (AID 1671450; in the data active = inhibition above about 80%;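 note: cells exposed to compound for four days; 0% = vehicle DMSO and 100% = cell killing by high DMSO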). Particulars: HDN33 neuroblastoma cells, stronger effect = higher value.
Experiment [7] can be described thus: HTB85 osteosarcoma cell growth inhibition, synergistic combos for chromothripsis tumors, BGB or cisplatin IC20 combos (AID 1671453; in the data active = inhibition above about 80%;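 note: cells exposed for 96 hours before readout; 0% = vehicle DMSO and 100% = high DMSO killing control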). Particulars: HTB85 osteosarcoma cells, drug combinations, stronger effect = higher value.
Experiment [8] has as its target Single-stranded DNA-binding protein (Escherichia coli (strain K12)) (UniProt P0AGE0). Description: E. coli SSB displacement from DNA, counter-screen for HCV NS3 helicase inhibitor project, biochemical, fluorescence polarization, NIH Clinical Collection (AID 743271; in the data active = inhibition above about 28%). Particulars: stronger effect = higher value, concentration not given here.
The nature of experiment [9]: fluorescence interference in NS3h assay format, artefact control for HCV NS3 helicase inhibitor project, biochemical, NIH Clinical Collection (AID 743272; call rule not given here;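 note: HCV NS3 helicase with a Cy5 labelled single stranded DNA probe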). The settings on record: fluorescence interference counterscreen, stronger effect = lower value. For orientation: The purpose of a counterscreen is to sort out artefacts and off-target activity.
Another experiment has as its system F380Y. Description: modulators of BK channel variants, profiling panel, selectivity assay, cell-based, U2OS BacMam, thallium flux, beta subunits (AID 1259406).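 Note: initial slope of Thallos dye fluorescence rise after thallium is added; log ratio against the mean of 0.3% DMSO vehicle wells on the same plate.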 The settings on record: at 30 µM.
The subject of another experiment is F380Y/beta1. The description is as above. Particulars: at 30 µM.
The subject of a further experiment is F380Y/beta2Delta. The description is as above. Particulars: at 30 µM.
Another experiment deals with F380Y/beta4. The experiment is described as above. The settings on record: at 30 µM.
Experiment [10] has as its target Calcium-activated potassium channel subunit alpha-1 (Homo sapiens) + Leucine-rich repeat-containing protein 26 (Homo sapiens) (UniProt Q12791+Q2I0M4). The experiment is described as above. The settings on record: F380Y/Slo1WT/gamma1, at 30 µM.
The next experiment has as its system R275C. The description is as above. Particulars: at 30 µM.
The test system of the next experiment is R275C/beta1. Described as above. Particulars: at 30 µM.
The next experiment relates to R275C/beta2Delta. The description is as above. The settings on record: at 30 µM.
The next experiment concerns R275C/beta4. The description is as above. The settings on record: at 30 µM.
A further experiment concerns R275C/Slo1WT/beta2. Described as above. Particulars: at 30 µM.
A short description of experiment [11]: Cy5 fluorescence interference with SSB-bound oligo, artefact control for HCV NS3 helicase inhibitor project, biochemical, NIH Clinical Collection, E. coli SSB (AID 743268; call rule not given here).
[12] abbreviates: at 0.5 µM, stronger effect = higher value.
[13] abbreviates: measured here: combination with BGB IC20, at 0.005 µM.
The mark [14] stands for this setting: measured here: combination with BGB IC40, at 0.005 µM.
Where [15] appears, read: measured here: combination with BGB IC40, at 0.05 µM.
Setting [16] is: measured here: combination with cisplatin, at 0.5 µM, stronger effect = higher value.
[17] abbreviates: measured here: combination with cisplatin, at 5 µM, stronger effect = higher value.
The mark [18] stands for this setting: measured here: with BGB IC20 combination, at 0.5 µM.
[19] abbreviates: measured here: with cisplatin IC20 combination, at 0.5 µM.
[20] abbreviates: measured here: with BGB IC20, at 0.5 µM.
Where [21] appears, read: measured here: with BGB IC20, at 5 µM.
The mark [22] stands for this setting: measured here: with cisplatin IC20, at 0.5 µM.
[23] abbreviates: measured here: with cisplatin IC20, at 5 µM.

Calcium-activated potassium channel subunit alpha-1 (Homo sapiens) + Leucine-rich repeat-containing protein 26 (Homo sapiens), sequence (Q2I0M4 whole entry, looked up, one chain of several): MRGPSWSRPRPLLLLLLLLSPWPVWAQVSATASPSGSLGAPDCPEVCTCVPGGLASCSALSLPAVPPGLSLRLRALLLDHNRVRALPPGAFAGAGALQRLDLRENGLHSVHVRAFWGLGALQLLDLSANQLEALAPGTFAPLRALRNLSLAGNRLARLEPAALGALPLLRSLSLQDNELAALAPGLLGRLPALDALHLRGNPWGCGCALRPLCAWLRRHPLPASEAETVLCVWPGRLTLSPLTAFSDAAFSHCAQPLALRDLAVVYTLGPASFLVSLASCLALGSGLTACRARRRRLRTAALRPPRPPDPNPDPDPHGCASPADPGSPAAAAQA

For `Cc1cccc(Nc2cc(Cl)nc(SCC(=O)O)n2)c1C`, in [1], the survival is 88 (inactive).
Same read-out and setting: with `CC(=O)N(CC(O)CN(C(C)=O)c1c(I)c(C(=O)NCC(O)CO)c(I)c(C(=O)NCC(O)CO)c1I)c1c(I)c(C(=O)NCC(O)CO)c(I)c(C(=O)NCC(O)CO)c1I` (stereo unspecified) the figure was 2.67 (inactive).
For `CCCCCCCCCCCCCCCCCCOP(=O)([O-])OC1CC[N+](C)(C)CC1`, the call in experiment [2] and in experiment [3] was inactive.
With `CN1CCN(C2Cc3ccccc3Sc3ccc(Cl)cc32)CC1` (stereo unspecified), the compound was called inactive in experiment [4].
On the same count and under the same terms, the result for `O=C(CCCN1CCC(O)(c2cccc(C(F)(F)F)c2)CC1)c1ccc(F)cc1` reads “inactive”; that for `CCc1cccc(N(C)C(N)=Nc2cccc3ccccc23)c1`, “inactive”; that for `NC1=NCC2c3ccccc3Cc3ccccc3N12` (stereo unspecified), “inactive”.
In the case of `CNS(=O)(=O)CCc1ccc2[nH]cc(C3CCN(C)CC3)c2c1`, the result in experiment [4] was inactive.
What is called inhibition is the change of the read-out against control, counted positive when it falls. With `CCCC(CCC)C(=O)O`, the inhibition in experiment [5] (setting [12]) was -13.2% (inactive) and -3.77% (inactive); in [5] (setting [13]), -6.05% and -4.21%; in experiment [5] (setting [14]), -31.2% and 0.129%; in experiment [5] (setting [15]), -32.2% and 12.9%; in [5] (setting [16]), -39.1% and -9.89%; in experiment [5] (setting [17]), -24.7% and -24.2%. Moreover, the inhibition is -30.6% and 8.86% in [6] (BGB combo, at 5 µM); -23.5% (inactive) and 13.8% (inactive) in experiment [6] (at 0.5 µM); -2.31% and 15.6% in experiment [6] (cisplatin combo, at 5 µM); -33% and 14.7% in experiment [6] (setting [18]); 0.437% and 10.4% in [6] (setting [19]); -20.1% and 11% in experiment [6] (single agent, at 5 µM). Moreover, the inhibition in experiment [7] (at 0.5 µM) was -8.02% (inactive) and 3.4% (inactive); in [7] (setting [20]), -18.9% and -3.5%; in experiment [7] (setting [21]), 53.9% and 3.4%; in [7] (setting [22]) it was -4.12% and 2.48%; in experiment [7] (setting [23]) it was -47.8% and -2.5%; in [7] (single agent, at 5 µM) it was -17.1% and 13.4%.
`CCn1cc(C(=O)O)c(=O)c2ccc(C)nc21`: the inhibition in experiment [5] (setting [12]) is -12.4% (inactive) and -25.4% (inactive); in experiment [5] (setting [13]), -22.2% and -24.5%; in experiment [5] (setting [14]) it was 11.9% and -5.77%; in experiment [5] (setting [15]), 1.93% and -7.94%; in [5] (setting [16]), -11.7% and -31.6%; in experiment [5] (setting [17]), -6.26% and -18.6%. Besides, the inhibition in experiment [6] (BGB combo, at 5 µM) was -4.41% and 16.2%; in [6] (at 0.5 µM), 3.94% (inactive) and 4.3% (inactive); in experiment [6] (cisplatin combo, at 5 µM), -15% and -2.27%; in experiment [6] (setting [18]) it was -7.56% and 11.7%; in [6] (setting [19]), 7.18% and 9.4%; in experiment [6] (single agent, at 5 µM), 11.6% and -22.5%. In addition, the inhibition in experiment [7] (at 0.5 µM) was -2.77% (inactive) and -11% (inactive); in experiment [7] (setting [20]) it was -12.2% and -35.2%; in [7] (setting [21]) it was -14.2% and -15.8%; in experiment [7] (setting [22]), -1.63% and -0.143%; in experiment [7] (setting [23]) it was 17.1% and -0.249%; in [7] (single agent, at 5 µM), 22.3% and -3.38%.
As to `COc1ccc(-c2nc3ccc(C4=NNC(=O)CC4C)cc3[nH]2)cc1` (stereo unspecified), in [2], the compound was called inactive.
For `O=C(O)COCCN1CCN(C(c2ccccc2)c2ccc(Cl)cc2)CC1` (stereo unspecified), the survival in experiment [1] was 20 (inactive). Besides, the inhibition in [8] was -1.24% (inactive). Further, the fluorescence ratio in experiment [9] was 1.01 (inactive). Further, the compound was called inactive in experiment [2] and in experiment [4]. Besides, the log fold change Tl+ flux in the experiment on F380Y was 0.0594 (inactive); in the experiment on F380Y/beta1 it was 0.0627 (inactive); in the experiment with F380Y/beta2Delta it was 0.0743 (active); with F380Y/beta4, 0.0511 (inactive); in [10], 0.0148 (inactive); in the experiment on R275C, 0.0304 (inactive). Besides, the log fold change Tl+ flux in the experiment on R275C/beta1 is 0.109 (inactive); in the experiment on R275C/beta2Delta, 0.056 (inactive); in the experiment on R275C/beta4, 0.0338 (inactive); in the experiment on R275C/Slo1WT/beta2, -0.0639 (inactive).
Regarding `CS(=O)(=O)c1ccc([C@@H](O)[C@@H](CF)NC(=O)C(Cl)Cl)cc1`, the survival in [1] was 1.92 (inactive).
On to `Cc1ccc(/C(=C\CN2CCCC2)c2ccccn2)cc1`, for which, in experiment [1], the survival was 11.5 (inactive). Further, the call in experiment [4] was inactive.
Turning to `CC1(C)[C@H](C(=O)O)N2C(=O)C[C@H]2S1(=O)=O`, the compound was called inactive in experiment [2].
`CN1[C@@H]2CC(OC(=O)[C@H](CO)c3ccccc3)C[C@H]1[C@@H]1O[C@@H]12` (stereo partly specified): the fluorescence ratio in [11] is 0.95 (inactive); in experiment [9], 0.9 (inactive). The inhibition in [8] is 1.44% (inactive).
Consider `CC(C)c1c(C(=O)Nc2ccccc2)c(-c2ccccc2)c(-c2ccc(F)cc2)n1CC[C@@H](O)C[C@@H](O)CC(=O)O`, for which the outcome in experiment [3] and in experiment [4] was inactive.
As to `CC(C)(C(=O)O)c1ccc(C(O)CCCN2CCC(C(O)(c3ccccc3)c3ccccc3)CC2)cc1` (stereo unspecified), the fluorescence ratio in [11] is 1.07 (inactive); in [9], 1.04 (inactive). Also, the inhibition in experiment [8] is 1.05% (inactive). In experiment [4], the result was inactive. For the same compound, the log fold change Tl+ flux in the experiment on F380Y is -0.178 (active); in the experiment on F380Y/beta1, -0.0158 (inactive); in the experiment on F380Y/beta2Delta, -0.00892 (inactive); in the experiment with F380Y/beta4, -0.0315 (inactive); in experiment [10], 0.0201 (inactive); with R275C, 0.00746 (inactive). Also, the log fold change Tl+ flux in the experiment with R275C/beta1 is -0.0122 (inactive); with R275C/beta2Delta, -0.0184 (inactive); in the experiment on R275C/beta4 it was 0.0234 (inactive); in the experiment with R275C/Slo1WT/beta2 it was 0.0197 (inactive).
Regarding `O=C(O)c1cn(C2CC2)c2cc(N3CCNCC3)c(F)cc2c1=O`, in [1], the survival was 20.5 (inactive). Besides, the result in [2] and in [3] was inactive.
Regarding `Clc1ccccc1CN1CCc2sccc2C1`, the survival in experiment [1] was 17.8 (inactive). Moreover, the call in [2] and in [3] was inactive. In addition, the log fold change Tl+ flux is -0.26 (active) with F380Y; -0.0989 (active) in the experiment with F380Y/beta1; -0.214 (active) in the experiment on F380Y/beta2Delta; -0.152 (active) with F380Y/beta4; -0.00222 (inactive) in experiment [10]; -0.105 (inactive) in the experiment with R275C. Besides, the log fold change Tl+ flux is -0.145 (active) with R275C/beta1, -0.13 (active) with R275C/beta2Delta, -0.0465 (inactive) in the experiment with R275C/beta4 and 0.00594 (inactive) with R275C/Slo1WT/beta2.
Regarding `CN(C)C(=N)N=C(N)N`, the survival in [1] is 14 (inactive).
For `O=C(NCC1CCCCN1)c1cc(OCC(F)(F)F)ccc1OCC(F)(F)F` (stereo unspecified), the survival in [1] is 2.25 (inactive). Moreover, the figures for the fluorescence ratio in [11] and in [9] were 1.08 (inactive) and 0.81 (inactive), respectively. The inhibition in experiment [8] is 19.4% (inactive). In addition, the compound was classed as inactive in experiment [3].
